From PMC4336329 (PLoS ONE, 2015)
In all, about 310,000 compounds went through this assay and about 14,000 (4.5%) showed an effect of 50% or more. The effect is printed as a negative number. Only a selection was taken, and strong results are over-represented in it overall.

Molecular target: human ether-à-go-go-related gene (hERG) potassium channel (human, UniProt Q12809)
Experiment: primary screen, population patch clamp on CHO cells stably expressing hERG; higher = less effect of the substance
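Note: peak tail current of the secondary pulse compared with the same well before compound.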

human ether-à-go-go-related gene (hERG) potassium channel, sequence (Q12809 whole entry, looked up): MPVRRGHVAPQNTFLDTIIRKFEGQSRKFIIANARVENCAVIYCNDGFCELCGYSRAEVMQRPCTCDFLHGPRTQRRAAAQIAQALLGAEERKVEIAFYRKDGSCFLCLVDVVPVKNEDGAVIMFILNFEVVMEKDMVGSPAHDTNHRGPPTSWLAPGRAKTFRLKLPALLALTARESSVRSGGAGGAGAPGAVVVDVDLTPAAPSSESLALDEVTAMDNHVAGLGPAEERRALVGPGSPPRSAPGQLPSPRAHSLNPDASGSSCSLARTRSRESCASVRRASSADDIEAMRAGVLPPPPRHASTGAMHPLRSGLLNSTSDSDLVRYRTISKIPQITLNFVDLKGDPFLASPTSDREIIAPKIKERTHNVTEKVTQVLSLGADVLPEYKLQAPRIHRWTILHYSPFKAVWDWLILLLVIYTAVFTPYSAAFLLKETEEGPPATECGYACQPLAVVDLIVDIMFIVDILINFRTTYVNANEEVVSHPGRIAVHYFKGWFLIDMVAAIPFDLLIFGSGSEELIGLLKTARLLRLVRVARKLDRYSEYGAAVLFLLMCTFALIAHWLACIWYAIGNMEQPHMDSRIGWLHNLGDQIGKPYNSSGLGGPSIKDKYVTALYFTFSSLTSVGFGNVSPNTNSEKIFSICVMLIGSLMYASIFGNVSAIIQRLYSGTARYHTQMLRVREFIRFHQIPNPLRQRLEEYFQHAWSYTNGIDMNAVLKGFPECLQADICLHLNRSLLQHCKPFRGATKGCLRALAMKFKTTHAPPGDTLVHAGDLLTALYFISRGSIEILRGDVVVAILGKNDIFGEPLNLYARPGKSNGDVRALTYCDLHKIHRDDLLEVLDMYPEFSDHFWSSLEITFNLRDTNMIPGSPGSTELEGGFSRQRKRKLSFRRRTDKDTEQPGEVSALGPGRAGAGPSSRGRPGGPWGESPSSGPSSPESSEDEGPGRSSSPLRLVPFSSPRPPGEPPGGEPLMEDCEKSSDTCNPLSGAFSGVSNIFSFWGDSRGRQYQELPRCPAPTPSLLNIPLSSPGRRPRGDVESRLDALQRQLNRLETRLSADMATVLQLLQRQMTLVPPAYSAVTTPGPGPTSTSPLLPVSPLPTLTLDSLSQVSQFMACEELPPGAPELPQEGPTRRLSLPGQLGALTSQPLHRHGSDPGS

Row | SMILES | hERG current change (%, negative = inhibition) at 10uM
1 | Cn1c(=O)[nH]c2nncnc2c1=O | -13%
2 | Cc1cccc2c(C(=O)O)c3cccc(C)c3nc12 | 1.39%
3 | Cc1[nH]c2ccccc2c1CN1CCC(CO)(Cc2ccccc2)CC1 | -47.6%
4 | COc1ccc(CNc2ccc(-c3ccccc3OC)nn2)cc1 | -13.1%
5 | CCOC(=O)c1c(NC(=O)CN2CCN(C)CC2)sc(C(=O)Nc2ccccc2)c1C | -58.9%
6 | Cc1ccc(C)c(Cn2nnc3c(=O)[nH]c(C4CCCN(C(=O)C5CCC5)C4)nc32)c1 (stereo not shown) | -32.4%
7 | C[n+]1c2n(c3ccccc31)N=C(c1ccc(Cl)cc1)CS2.[Br-] | -69%
8 | COc1ccc(S(=O)(=O)N2CCC(C)CC2)cc1N(C)S(=O)(=O)c1ccccc1 | -2.12%
9 | O=c1[nH]c(SCc2ccc(Cl)cc2)nc2ccsc12 | -67%
10 | COc1cc(OC)c(OC)cc1CN1CCN(S(=O)(=O)c2ccc(F)cc2)CC1.O=C(O)C(=O)O | -7.69%
11 | CC(=O)c1ccc(NC(=O)C2=CC(c3cccs3)=NS(=O)(=O)N2C)cc1 | -0.218%
12 | CCc1ccc2c(CN(C)Cc3ccccc3OC)cc(=O)oc2c1.O=C(O)C(=O)O | -21.3%
13 | C[C@]12CC[C@@H](O)C[C@@H]1CC[C@@H]1[C@@H]2CC[C@]2(C)[C@@H](O)CC[C@@H]12 | 19.8%
14 | CC(Sc1nc(N)cc(=O)[nH]1)C(=O)Nc1sc2c(c1C#N)CCCC2 (stereo not shown) | 1.55%
15 | Cc1cc(C)nc(SCc2nnc(SCc3ccc([N+](=O)[O-])cc3)n2Cc2ccco2)n1 | -80.6%
16 | COc1ccc2c(C)cc(N3CCCCCC3)nc2c1.O=C(O)C(=O)O | -82%
17 | Cc1ccccc1Nc1nc(N)nc(COC(=O)C2CCCCC2)n1 | 8.35%
18 | Cc1ccc(C(=O)NNC(=O)c2ccncc2)cc1S(=O)(=O)N1CCOCC1 | 0.578%
19 | Cc1ccc(S(=O)(=O)N2CCN(c3ncccn3)CC2)cc1C | 13.9%
20 | Cn1nc(-c2ccc(N3CCCCC3)c(NC(=O)c3ccco3)c2)c2ccccc2c1=O | 9.65%
21 | CCS(=O)(=O)N1CCC(C(=O)Oc2ccccc2OC)CC1 | 18.5%
22 | COc1ccccc1CN(C)C(=O)c1ccc(S(=O)(=O)NCc2ccco2)cc1 | -14.9%
23 | CCn1c(SCC(=O)NCC(=O)Nc2ccc(F)cc2)nnc1-c1cccs1 | -25.1%
24 | CCn1c(=N)n(CCOc2ccc(OC)cc2)c2ccccc21 | -55.1%
25 | CSc1cccc(CN2CCN(Cc3ccc(F)c(F)c3)C(CCO)C2)c1 (stereo not shown) | -69.5%
26 | Cc1nc2ccc(NC(=O)c3cccs3)cc2s1 | 19.8%

Row | SMILES | hERG current change (%, negative = inhibition) at 10uM
27 | OC(COc1ccc(F)cc1)CN1CCN(CC(O)COc2ccc(F)cc2)CC1 (stereo not shown) | -71.5%
28 | Cc1ccc(C(=O)Nc2ccc(Br)c(C(F)(F)F)c2)cc1 | 4.38%
29 | CCN(CC)C(=O)Cn1c(=O)n(CCC(=O)Nc2ccc(F)cc2)c(=O)c2sccc21 | 14.9%
30 | O=c1oc2cc(O)c(Cl)cc2c2ccccc12 | 3.98%
31 | C=CCn1c(-c2cccs2)nc2ccccc21 | 3.12%
32 | Cc1c(NC(=O)CSc2ncnc3c2cnn3-c2ccccc2)c(=O)n(-c2ccccc2)n1C | -64.1%
33 | CC1CCCCN1C(=O)Cc1ccc(Cl)cc1 (stereo not shown) | -11.1%
34 | Cc1ccc(S(=O)(=O)N2CCN(C(=O)c3ccccc3Cc3ccccc3)CC2)c(C)c1 | 4.42%
35 | COCc1cccc(C2=CC(=O)C[C@H](c3ccc(OC)cc3)C2)c1 | -20.7%
36 | Cc1c(Cl)cccc1NC(=O)CN1CCC(C(O)(c2ccccc2)c2ccccc2)CC1 | -12.3%
37 | CC(C)(C)c1ccccc1OCCN1CCCC1 | -24.1%
38 | CCCc1cc(=O)oc2cc(OCC(=O)N3CCN(Cc4ccc5c(c4)OCO5)CC3)ccc12 | -57%
39 | Cc1cc(NC(=O)c2ccc3c(c2)OCCO3)ccc1NC(=O)c1ccco1 | 8.5%
40 | COC(=O)C1=C(C(=O)OC)[C@@H]2N(C)c3ccccc3[C@@]23C[C@@H](C(=O)OC)N=C3N1 | -2.81%
41 | CCN1CCN(c2ccc(S(=O)(=O)N3CCOCC3)cc2NC(=O)c2ccc(C)c(C)c2)CC1 | -40%
42 | O=C(NCC1OCCCN1S(=O)(=O)c1ccc(F)cc1)C(=O)NC1CCCC1 (stereo not shown) | -15.8%
43 | CCOc1cc2c(cc1OCC)-n1cccc1C(c1ccc(F)cc1)NC2.Cl (stereo not shown) | 0.0384%
44 | CC(C)(C)C(=O)NC(=S)Nc1cc(C(=O)O)ccc1Cl | 4.5%
45 | CCOC(=O)c1cnc(SC)nc1Oc1cccc(NS(=O)(=O)c2ccc(C)cc2)c1 | -6.83%
46 | CCOC(=O)C1CCN(C(c2ccccn2)c2c(C)[nH]c3ccccc23)CC1 (stereo not shown) | -19.8%
47 | Cc1cc(Br)ccc1NC(=O)c1cnc(N2CCN(c3ccccn3)CC2)c2ccccc12 | 10%
48 | Oc1ccc(Br)cc1/C=N/n1c(COc2ccccc2)n[nH]c1=S | 16.5%
49 | CC1CCCCN1C/C=C/c1ccccc1[N+](=O)[O-] (stereo not shown) | -39%
50 | O=C(COc1ccccc1Cl)Nc1cccc(S(=O)(=O)NC2=NCCCCC2)c1 | -5.14%
51 | O=C(CCC1CCCC1)NCc1cccs1 | 13.9%
52 | CC(C)n1nc(C(=O)Oc2ccc(Cl)cc2)c2ccccc2c1=O | 5.39%
